Records with an inconclusive call do not appear. More than one record can exist for a structure, and the calls need not agree. The source made the active and inactive calls. The calls were made as follows, unless noted: active = hit-call score of the fitted dose curve at least 0.9, where 1 is the maximum; inconclusive = response in the unintended direction; inactive = score below 0.9.
Key:
[1] = CPHEA_Stoker_NIS_Cytotoxicity: Cytotoxicity Assessment for CPHEA's Radioactive Iodide Uptake (RAIU) Assay for Sodium/Iodide Symporter (NIS) Inhibition, Stoker and Laws Labs (AID 2283897);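 as to AC50: active means loss of ATP signal versus DMSO meaning cytotoxicity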
Method in brief: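 ATP luminescence (Cell Titer Glo) measured viability, with loss of signal normalized to DMSO controls. Cells: hNIS-HEK293T-EPA, seeded 40 hours prior. Dosing: 0.001–100uM, 2 hours, room temperature, uptake buffer pH 7.4.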

[2] = molecular target: zebrafish Thyroid Hormone Receptor alpha (TRa), thraa (gene 30670) (UniProt Q98867); experiment: ATG_zfTRa_XSP2: Attagene TRANS-FACTORIAL Multi-Species (XSP1) HepG2 Assay for zebrafish Thyroid Hormone Receptor alpha (TRa) (AID 2283832);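 also: actives raise zebrafish TRa-Gal4 reporter transcript above DMSO baseline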
Method in brief: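 Transient transfection of human HepG2 with GAL4-UAS reporter units, then 24 h chemical treatment. RNA isolated, reverse-transcribed, PCR-amplified, FAM-labelled, HpaI-digested and run on capillary electrophoresis. Gain-of-signal relative to DMSO.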

[3] = tested on: zebrafish Peroxisome Proliferator-activated Receptor gamma (PPARg), gene 557037; experiment: ATG_zfPPARg_XSP2: Attagene TRANS-FACTORIAL Multi-Species (XSP2) HepG2 Assay for zebrafish Peroxisome Proliferator-activated Receptor gamma (PPARg) (AID 2283833);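 also: reporter mRNA from a zebrafish PPARg GAL4 chimera measured by RT-PCR and capillary electrophoresis; actives increase reporter signal over DMSO so AC50 reflects activation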
Method in brief: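 Cell-based transactivation of a chimeric zebrafish PPARg-GAL4 receptor was assessed in transiently transfected HepG2 cells after 24 h of treatment. Reporter mRNA induction, detected fluorescently after RT-PCR, was analysed in the positive direction against DMSO.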

[4] = tested on: turtle Thyroid Hormone Receptor, alpha (TRa), gene 101949057; experiment: ATG_trTRa_XSP2: Attagene TRANS-FACTORIAL Multi-Species (XSP1) HepG2 Assay for turtle Thyroid Hormone Receptor, alpha (TRa) (AID 2283834);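 also: hits raise reporter mRNA over the DMSO baseline so AC50 marks activators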
Method in brief: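 Gain-of-signal reporter transcription measured in transiently transfected HepG2 at 24 h post-dose. Fluorescent RT-PCR products were resolved by capillary electrophoresis and compared with DMSO vehicle.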

[5] = ATG_M_61_XSP2: Attagene TRANS-FACTORIAL Multi-Species (XSP2) HepG2 Assay for M61 Transcription Factor (Internal Marker) (AID 2283835; active = hit-call score of the fitted dose curve at least 0.9, where 1 is the maximum; inactive = score below 0.9;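 also: reporter mRNA of an internal background marker read by RT-PCR and capillary electrophoresis; active means a rise in signal above the DMSO baseline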)
Method in brief: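 HepG2 cells transiently transfected with multiple GAL4-UAS reporter units; 3 nM 6-alpha-fluorotestosterone and 1.5 nM norgestrel present to stimulate androgen receptor. After 24 h compound exposure, reporter mRNA measured by RT-PCR and capillary electrophoresis fluorescence, gain-of-signal versus DMSO baseline.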

[6] = molecular target: zebrafish Thyroid Hormone Receptor beta (TRb), thrb (gene 30607) (UniProt Q9PVE4); experiment: ATG_zfTRb_XSP2: Attagene TRANS-FACTORIAL Multi-Species (XSP1) HepG2 Assay for zebrafish Thyroid Hormone Receptor beta (TRb) (AID 2283836)
Method in brief: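 Human liver HepG2, transient MRTU transfection (NR-Gal4 chimeras, GAL4-UAS reporters); 24 h compound exposure; total RNA → oligo(dT) RT → PCR → 6-FAM label → HpaI cut → CE fluorescence. DMSO = negative control/baseline.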

[7] = ATG_XTT_Cytotoxicity_XSP2: Cytotoxicity Assessment in the Attagene TRANS-FACTORIAL Multi-Species (XSP2) HepG2 Assay (AID 2283837)
Method in brief: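 HepG2 cells, transiently transfected with multiple reporter constructs, exposed to chemical for 24 h. Cell number assessed with XTT fluorescence read-out; loss of signal fitted relative to DMSO.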

[8] = molecular target: human Thyroid hormone Receptor alpha (TRa), THRA (gene 7067) (UniProt P10827); experiment: ATG_hTRa_XSP2: Attagene TRANS-FACTORIAL Multi-Species (XSP2) HepG2 Assay for human Thyroid hormone Receptor alpha (TRa) (AID 2283838)
Method in brief: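 HepG2 cells were transiently transfected with GAL4-UAS reporter units for chimeric human TRa-Gal4 and dosed for 24 hours, with 3 nM 6-alpha-fluorotestosterone and 1.5 nM norgestrel present. Reporter mRNA was quantified by RT-PCR, FAM labelling and capillary electrophoresis, with gain of signal fitted versus DMSO.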

[9] = molecular target: frog Thyroid hormone Receptor alpha (TRa), thra-a (gene 397942) (UniProt P15204); experiment: ATG_frTRa_XSP2: Attagene TRANS-FACTORIAL Multi-Species (XSP2) HepG2 Assay for frog Thyroid hormone Receptor alpha (TRa) (AID 2283839);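 as to AC50: AC50 reflects induction of frog TRa-driven reporter mRNA above DMSO baseline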
Method in brief: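 Frog thyroid receptor alpha was tested as an exogenous NR-Gal4 fusion in transiently transfected HepG2 cells. After 24 h chemical treatment, reporter mRNA induction was quantified by RT-PCR and capillary electrophoresis, with gain-of-signal analysed relative to DMSO.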

[10] = molecular target: human Thyroid hormone Receptor beta (TRb), THRB (gene 7068) (UniProt P10828); experiment: ATG_hTRb_XSP2: Attagene TRANS-FACTORIAL Multi-Species (XSP2) HepG2 Assay for human Thyroid hormone Receptor beta (TRb) (AID 2283840);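 also: actives raise reporter mRNA so potency reflects agonist-like gain of signal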
Method in brief: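 In this cell-based multiplex, HepG2 liver cells carrying transfected GAL4-UAS reporter constructs are exposed to chemical for 24 hours, then reporter transcripts are measured by RT-PCR with capillary electrophoresis, scored as gain of signal against DMSO.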

Measured: AC50

Chain of zebrafish Thyroid Hormone Receptor alpha (TRa), thraa (gene 30670) (Q98867 whole entry, looked up, the tested form may be a part): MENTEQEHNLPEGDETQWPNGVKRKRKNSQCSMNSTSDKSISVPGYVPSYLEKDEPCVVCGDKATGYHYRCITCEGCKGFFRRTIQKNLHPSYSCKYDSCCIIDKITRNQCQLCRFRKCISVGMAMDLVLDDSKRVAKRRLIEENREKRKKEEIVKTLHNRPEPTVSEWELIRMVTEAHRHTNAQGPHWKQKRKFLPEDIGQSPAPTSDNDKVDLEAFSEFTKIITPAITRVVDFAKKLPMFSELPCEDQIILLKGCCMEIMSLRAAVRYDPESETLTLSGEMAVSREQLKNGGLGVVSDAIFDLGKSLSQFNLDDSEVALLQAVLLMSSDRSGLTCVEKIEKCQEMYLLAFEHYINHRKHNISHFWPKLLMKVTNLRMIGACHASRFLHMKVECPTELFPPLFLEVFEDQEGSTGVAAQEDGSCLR
Chain of human Thyroid hormone Receptor alpha (TRa), THRA (gene 7067) (P10827 whole entry, looked up, the tested form may be a part): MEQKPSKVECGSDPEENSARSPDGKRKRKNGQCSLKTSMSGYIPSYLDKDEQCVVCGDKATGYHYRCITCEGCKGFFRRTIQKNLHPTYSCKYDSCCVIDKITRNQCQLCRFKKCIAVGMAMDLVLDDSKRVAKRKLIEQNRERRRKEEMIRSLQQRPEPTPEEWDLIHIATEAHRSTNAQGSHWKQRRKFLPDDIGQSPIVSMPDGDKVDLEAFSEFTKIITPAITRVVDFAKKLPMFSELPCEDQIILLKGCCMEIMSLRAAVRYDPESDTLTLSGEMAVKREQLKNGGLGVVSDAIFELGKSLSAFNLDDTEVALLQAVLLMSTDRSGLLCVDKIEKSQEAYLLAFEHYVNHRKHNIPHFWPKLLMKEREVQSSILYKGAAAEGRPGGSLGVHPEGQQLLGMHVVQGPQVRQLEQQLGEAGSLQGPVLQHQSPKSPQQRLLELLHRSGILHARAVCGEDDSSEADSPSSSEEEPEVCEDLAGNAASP
Chain of zebrafish Thyroid Hormone Receptor beta (TRb), thrb (gene 30607) (Q9PVE4 whole entry, looked up, the tested form may be a part): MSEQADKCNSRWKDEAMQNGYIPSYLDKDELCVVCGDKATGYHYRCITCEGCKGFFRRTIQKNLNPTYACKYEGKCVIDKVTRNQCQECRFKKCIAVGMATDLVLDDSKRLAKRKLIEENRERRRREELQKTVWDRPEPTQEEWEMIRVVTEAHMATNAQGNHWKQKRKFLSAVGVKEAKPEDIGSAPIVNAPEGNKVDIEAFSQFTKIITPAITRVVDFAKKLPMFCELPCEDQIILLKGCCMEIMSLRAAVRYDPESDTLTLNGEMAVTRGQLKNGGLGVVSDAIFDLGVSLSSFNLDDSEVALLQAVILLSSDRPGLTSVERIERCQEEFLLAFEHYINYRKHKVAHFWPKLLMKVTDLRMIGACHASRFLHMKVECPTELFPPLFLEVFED
Chain of frog Thyroid hormone Receptor alpha (TRa), thra-a (gene 397942) (P15204 whole entry, looked up, the tested form may be a part): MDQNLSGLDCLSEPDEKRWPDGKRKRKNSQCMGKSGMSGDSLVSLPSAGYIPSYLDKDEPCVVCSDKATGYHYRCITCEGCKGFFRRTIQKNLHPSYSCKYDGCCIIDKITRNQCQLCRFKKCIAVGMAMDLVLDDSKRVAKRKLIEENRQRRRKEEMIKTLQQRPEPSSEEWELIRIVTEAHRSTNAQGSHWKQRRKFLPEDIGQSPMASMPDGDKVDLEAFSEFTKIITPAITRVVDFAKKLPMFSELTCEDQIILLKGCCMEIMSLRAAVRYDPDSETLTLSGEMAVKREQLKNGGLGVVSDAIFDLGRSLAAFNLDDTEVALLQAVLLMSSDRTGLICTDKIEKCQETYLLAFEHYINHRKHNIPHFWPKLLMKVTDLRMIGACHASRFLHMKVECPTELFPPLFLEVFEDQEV
Chain of human Thyroid hormone Receptor beta (TRb), THRB (gene 7068) (P10828 whole entry, looked up, the tested form may be a part): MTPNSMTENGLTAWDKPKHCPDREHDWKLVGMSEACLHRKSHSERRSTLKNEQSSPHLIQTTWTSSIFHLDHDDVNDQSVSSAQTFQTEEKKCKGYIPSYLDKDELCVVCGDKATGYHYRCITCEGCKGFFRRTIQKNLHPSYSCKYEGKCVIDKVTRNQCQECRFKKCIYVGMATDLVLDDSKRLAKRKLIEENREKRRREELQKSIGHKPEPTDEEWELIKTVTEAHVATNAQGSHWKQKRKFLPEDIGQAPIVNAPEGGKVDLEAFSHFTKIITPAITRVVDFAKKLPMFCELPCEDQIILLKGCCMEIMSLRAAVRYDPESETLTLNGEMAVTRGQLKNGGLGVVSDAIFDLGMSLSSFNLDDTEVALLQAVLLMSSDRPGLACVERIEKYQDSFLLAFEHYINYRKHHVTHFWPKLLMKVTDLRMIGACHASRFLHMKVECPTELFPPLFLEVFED

CCNS(=O)(=O)C(F)(F)C(F)(F)C(F)(F)C(F)(F)C(F)(F)C(F)(F)C(F)(F)C(F)(F)F
inactive: [1]

CC(C)(OOC(C)(C)c1ccccc1)c1ccccc1
inactive: [1]

O=[N+]([O-])c1ccc(Oc2ccc(Cl)cc2Cl)cc1
inactive: all assays above

COP(=S)(OC)SCN1C(=O)c2ccccc2C1=O
inactive: [1]

CC(C)(C)C(O)(CCc1ccc(Cl)cc1)Cn1cncn1 (centres undefined)
not listed: [9]
inactive: all other assays above

Cc1cccc(N)c1N
inactive: [1]

c1ccc2c(c1)-c1cccc3cccc-2c13
not listed: [1]
inactive: all other assays above

c1ccc2c(c1)oc1ccccc12
inactive: [1]

ClC1=C(Cl)C2(Cl)C3C(Cl)C=CC3C1(Cl)C2(Cl)Cl (centres undefined)
inactive: [1]

O=[N+]([O-])C(Br)(CO)CO
inactive: [1]

Cc1cc(N=Nc2ccccc2C)ccc1N
inactive: [1]

[Cl-].[Cl-].[Hg+2]
active: [1] 39.4 µM

CCC(C)c1ccc(O)cc1 (centres undefined)
inactive: all assays above

C[C@]12C=CC3=C4CCC(=O)C=C4CC[C@H]3[C@@H]1CC[C@@H]2O
active: [10] 0.0256 µM
inactive: [2] | [5]

CCCCC(CC)COC(=O)c1ccc(C(=O)OCC(CC)CCCC)c(C(=O)OCC(CC)CCCC)c1 (centres undefined)
not listed: [1] | [3] | [5]
inactive: all other assays above

Nc1ccc(Cl)cc1N
inactive: [1]

CCCCOC(=O)c1ccccc1C(=O)OCc1ccccc1
not listed: [7] | [8]
inactive: all other assays above

Clc1ccc(C(c2ccc(Cl)cc2)C(Cl)(Cl)Cl)cc1
not listed: [4] | [7]
inactive: all other assays above

ClC1=C(Cl)[C@]2(Cl)[C@H]3[C@H]([C@@H]4C=C[C@H]3C4)[C@@]1(Cl)C2(Cl)Cl
inactive: [1]

CN(C)c1ccc(C(=O)c2ccc(N(C)C)cc2)cc1
inactive: [1]

CC(C)(O)c1cnn2c(-c3ccc(F)c(-c4c(F)cccc4C#N)c3)cnc2n1
inactive: [1]

CCCCCCCCn1sccc1=O
inactive: [1]

Clc1ccc(C(c2ccc(Cl)cc2)C(Cl)Cl)cc1
inactive: [2] | [3] | [5] | [10] | [1]

CC(C)COC(=O)c1ccccc1C(=O)OCC(C)C
inactive: [1]

CCCCCOC(=O)c1ccccc1C(=O)OCCCCC
active: [3] 174 µM
inactive: [4] | [9] | [10] | [1]

Brc1ccc(Oc2ccccc2)cc1
inactive: [1]

Oc1ccc2ccc3cccc4ccc1c2c34
active: [7] 151 µM | [9] 22.7 µM
inactive: [2] | [3] | [4] | [5] | [6] | [9] | [1]

CCC[CH2][Sn]([Cl])([CH2]CCC)[CH2]CCC
active: [10] 0.649 µM | [1] 3.44 µM
not listed: [7]
inactive: all other assays above

CCOC(=O)[C@]1(c2ccccc2)Oc2ccccc2[C@@H]1N
active: [1] 1.38 µM
